Source: PubChem BioAssay (Tox21)
Inconclusive results are not listed. Activity calls are given as the source filed them. Unless noted, calls follow the shape of the dose curve; as a rule, active = well fitted curve in the direction sought with a large enough effect in the repeat runs; inconclusive = weak or mixed curves; inactive = no such curve, though single readings can be large; an effect the other way counts as inactive or inconclusive.

Tests used:
[1] = biological target: Acetylcholinesterase (Homo sapiens) (UniProt P22303); experiment: Acetylcholinesterase (AChE) small molecule antagonists: enzyme-based qHTS assay (AID 1347397; calls by dose curve; also: nearly all actives have a fitted effect of over 55% in size); conditions: Potency: AChE enzyme activity inhibition; outcome: AChE enzyme activity inhibition
Chain of Acetylcholinesterase (Homo sapiens) (P22303 whole entry, looked up): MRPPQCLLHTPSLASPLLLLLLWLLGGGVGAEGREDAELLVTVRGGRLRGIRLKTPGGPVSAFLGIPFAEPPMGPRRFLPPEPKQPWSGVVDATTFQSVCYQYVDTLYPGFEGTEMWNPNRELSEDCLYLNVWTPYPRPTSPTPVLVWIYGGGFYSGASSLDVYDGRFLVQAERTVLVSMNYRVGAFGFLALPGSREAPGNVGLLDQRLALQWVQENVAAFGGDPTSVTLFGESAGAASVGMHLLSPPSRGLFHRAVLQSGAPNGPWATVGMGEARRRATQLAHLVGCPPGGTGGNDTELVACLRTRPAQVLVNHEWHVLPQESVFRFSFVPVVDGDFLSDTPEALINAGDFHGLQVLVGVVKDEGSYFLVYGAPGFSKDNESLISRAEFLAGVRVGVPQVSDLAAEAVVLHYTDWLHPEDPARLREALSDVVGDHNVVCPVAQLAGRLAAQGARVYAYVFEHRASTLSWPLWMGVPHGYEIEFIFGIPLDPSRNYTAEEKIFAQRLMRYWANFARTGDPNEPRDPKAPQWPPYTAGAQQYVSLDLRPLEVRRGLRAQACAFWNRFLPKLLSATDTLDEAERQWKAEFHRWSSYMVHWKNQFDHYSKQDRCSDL
Outline: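 rhAChE 50 mU/mL (dispensed) + cpd or DMSO, 30 min RT; add DTNB/acetylthiocholine cocktail, 10 min RT; colorimetric thiocholine readout. qHTS, 1536-well format.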

[2] = biological target: Acetylcholinesterase (Homo sapiens) (UniProt P22303); experiment: Acetylcholinesterase (AChE) small molecule antagonists: fluorescence cell-based qHTS assay (AID 1347398; calls by dose curve; also: nearly all actives have a fitted effect of over 50% in size); conditions: Potency: AChE activity; outcome: AChE activity
Outline: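 Read-out is Thiolite Green fluorescence at Ex/Em = 490/520 nm, formed by reaction with thiocholine released when cellular AChE in SH-SY5Y cells hydrolyzes acetylthiocholine. Compounds were preincubated 30 min at 37 C before substrate.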

[3] = biological target: Acetylcholinesterase (Homo sapiens) (UniProt P22303); experiment: Acetylcholinesterase (AChE) small molecule antagonists: enzyme-based qHTS assay with human liver microsomes (AID 1347399; calls by dose curve; also: nearly all actives have a fitted effect of over 60% in size); conditions: Potency: qHTS inhibition; outcome: qHTS inhibition
Outline: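 Recombinant human AChE (50 mU/mL in the enzyme mix) and human liver microsomes (0.25 mg/mL final) were preincubated with compound and NADPH (0.25 mg/mL final) for 30 min at 37 C. Acetylthiocholine/DTNB was then added; thiocholine was read colorimetrically after 10 min at room temperature.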

[4] = qHTS assay for small molecule agonists of the p53 signaling pathway (AID 651631; calls by dose curve; also: nearly all actives have a fitted effect of over 15% in size)
Outline: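 We treat p53RE-bla HCT-116 cells with compounds for 16 h at 37 °C, add LiveBLAzer B/G FRET substrate for 2 h at room temperature, and measure fluorescence intensity.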

[5] = qHTS assay for small molecules that induce genotoxicity in human embryonic kidney cells expressing luciferase-tagged ATAD5 (AID 651632); also: nearly all actives have a fitted effect of over 15% in size
Outline: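 HEK293T cells carrying luciferase-tagged ATAD5 were given compound or DMSO vehicle and incubated 16 hr at 37C, 5% CO2. Luciferase activity was read after 30 min at room temperature with Amplite; a rise signals genotoxic stress.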

[6] = qHTS assay for small molecule agonists of the p53 signaling pathway - cell viability (AID 651633; calls by dose curve;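 also: p53RE-bla HCT reporter cells with a stable beta-lactamase p53 reporter; series mostly up to about 83 µM; nearly all actives have a fitted effect of over 30% in size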)
Outline: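 Viability counter-read: CellTiter-Glo luminescence (30 min, room temperature) in the same p53RE-bla plates. These plates had been exposed to compounds for 16 h at 37 C.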

[7] = qHTS assay for small molecules that induce genotoxicity in human embryonic kidney cells expressing luciferase-tagged ATAD5 - cell viability (AID 651634; calls by dose curve; also: nearly all actives have a fitted effect of over 25% in size)
Outline: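 HEK293T cells carrying luciferase-tagged ATAD5, 2,000 cells/well, exposed to compound for 15.5 hr at 37C. Viability read as live-cell protease activity by CellTiter-Fluor fluorescence after 30 min at 37C.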

[8] = qHTS assay for small molecule disruptors of the mitochondrial membrane potential - cell viability (AID 720634; calls by dose curve;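 also: human HepG2 liver cancer cells; series mostly up to about 83 µM; nearly all actives have a fitted effect of over 20% in size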)
Outline: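 HepG2 cells, 2,000 per well, attached overnight, then treated 1 hr at 37 C, 5% CO2. Viability read as ATP by CellTiter-Glo luminescence after 30 min at room temperature. Read in the same wells as the m-MPI membrane-potential dye assay.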

[9] = qHTS assay to test for compound auto fluorescence at 590 nm (red) in HepG2 cells (AID 720674)
Outline: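 We screened compounds on adherent HepG2 cells, incubating them for an hour at 37 C in 5% CO2 before reading emission at 590 nm under 540 nm excitation; values reflect equivalence to Rose Bengal sodium fluorescence.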

[10] = qHTS assay to test for compound auto fluorescence at 535 nm (green) in HepG2 cells (AID 720675)
[11] = qHTS assay to test for compound auto fluorescence at 460 nm (blue) in HEK293 cells (AID 720678)
Outline: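 HEK293, 2,000 cells/well, 10% dialyzed FBS; attach 4-5 hr 37C; pin compound or DMSO; o/n 37C/5% CO2; fluorescence 405/460 nm; triamterene-equivalent units.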

[12] = qHTS assay to test for compound auto fluorescence at 590 nm (red) in HEK293 cells (AID 720679)
Outline: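 Intensity at 540nm excitation and 590nm emission is reported as Rose Bengal sodium-equivalent autofluorescence. Measurements followed overnight exposure (37C, 5% CO2) of HEK293 cells, 2,000 per well, to 23 nL compound.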

[13] = qHTS assay to test for compound auto fluorescence at 535 nm (green) in HEK293 cells (AID 720680)
[14] = qHTS assay to test for compound auto fluorescence at 460 nm (blue) in HEK293 cell free culture (AID 720681)
Outline: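 Blue fluorescence (Ex 405/Em 460 nm, triamterene-equivalent) was read immediately after pin transfer of compound or DMSO into medium (DMEM, 10% FBS) without cells.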

[15] = qHTS assay to test for compound auto fluorescence at 535 nm (green) in HEK293 cell free culture (AID 720682)
Outline: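 Green-channel intensity (Ex/Em 485/535 nm) was recorded from compound-treated wells containing only DMEM with 10% FBS. Fluorescein provided the equivalency standard.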

[16] = qHTS assay to test for compound auto fluorescence at 590 nm (red) in HEK293 cell free culture (AID 720683)
Outline: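 Red-channel autofluorescence of compounds in culture medium (DMEM, 10% FBS), no cells, measured at 540/590 nm. Rose Bengal sodium is the reference fluorophore for equivalence.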

[17] = qHTS assay to test for compound auto fluorescence at 590 nm (red) in HepG2 cell free culture (AID 720684)
Outline: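 Steps: dispense MEM/10% FBS medium, no cells; pin compound or DMSO vehicle; read red channel, Ex/Em 540/590 nm. Output given as Rose Bengal sodium equivalents.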

[18] = qHTS assay to test for compound auto fluorescence at 460 nm (blue) in HepG2 cell free culture (AID 720685)
Outline: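 Compound (23 nL) or DMSO pinned into cell-free MEM with 10% FBS; blue fluorescence read at 405/460 nm excitation/emission, expressed as auto-fluorescence equivalency to triamterene.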

[19] = qHTS assay to test for compound auto fluorescence at 535 nm (green) in HepG2 cell free culture (AID 720686)
[20] = qHTS assay to test for compound auto fluorescence at 460 nm (blue) in HepG2 cells (AID 720687)
Outline: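 Blue-channel autofluorescence (Ex/Em 405/460 nm, triamterene-equivalent) was measured after 1 hr compound exposure at 37 C, 5% CO2. Cells were HepG2, plated overnight at 37 C in MEM plus 10% FBS.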

[21] = biological target: Glucocorticoid receptor (Homo sapiens) (UniProt P04150); experiment: qHTS assay to identify small molecule agonists of the glucocorticoid receptor (GR) signaling pathway (AID 720691; active = well fitted activation curve with a large enough effect in the signal ratio in the repeat runs, not every such curve was filed as active; the % refers to the signal ratio)
Chain of Glucocorticoid receptor (Homo sapiens) (P04150 whole entry, looked up): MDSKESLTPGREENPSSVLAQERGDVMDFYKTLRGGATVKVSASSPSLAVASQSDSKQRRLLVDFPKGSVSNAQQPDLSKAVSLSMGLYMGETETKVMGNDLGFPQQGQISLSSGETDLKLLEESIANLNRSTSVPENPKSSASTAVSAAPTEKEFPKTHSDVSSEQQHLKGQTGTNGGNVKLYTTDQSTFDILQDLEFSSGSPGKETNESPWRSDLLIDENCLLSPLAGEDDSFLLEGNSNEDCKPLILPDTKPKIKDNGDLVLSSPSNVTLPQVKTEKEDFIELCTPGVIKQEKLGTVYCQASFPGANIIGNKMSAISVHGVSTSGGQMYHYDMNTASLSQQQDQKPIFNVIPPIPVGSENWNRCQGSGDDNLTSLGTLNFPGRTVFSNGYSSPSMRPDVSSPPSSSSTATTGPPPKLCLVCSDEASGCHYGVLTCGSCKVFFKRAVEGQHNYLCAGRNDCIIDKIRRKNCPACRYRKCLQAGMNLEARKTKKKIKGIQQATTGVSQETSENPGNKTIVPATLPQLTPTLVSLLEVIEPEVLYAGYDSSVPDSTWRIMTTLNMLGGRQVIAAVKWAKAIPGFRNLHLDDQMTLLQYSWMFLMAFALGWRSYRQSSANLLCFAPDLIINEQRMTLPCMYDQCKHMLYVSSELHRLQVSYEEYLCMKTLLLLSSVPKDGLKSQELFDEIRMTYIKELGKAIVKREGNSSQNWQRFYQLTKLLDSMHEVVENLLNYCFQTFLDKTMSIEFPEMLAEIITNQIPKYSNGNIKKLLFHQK
Outline: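 GR-bla HeLa cells carrying a GRE-driven beta-lactamase reporter, exposed to compounds for 18 h at 37 C. Reporter activation read as fluorescence after 2 h with LiveBLAzer B/G FRET substrate at room temperature.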

[22] = biological target: Glucocorticoid receptor (Homo sapiens) (UniProt P04150); experiment: qHTS assay to identify small molecule antagonists of the glucocorticoid receptor (GR) signaling pathway (AID 720692; active = well fitted inhibition curve with a large enough effect in the signal ratio in the repeat runs, not every such curve was filed as active; the % refers to the signal ratio)
Outline: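 GR-bla HeLa cells carrying a GRE-driven beta-lactamase reporter received compound after 4 h plating, then dexamethasone (5 nM final). After 18 h at 37C, the FRET substrate was loaded for 2 h at room temperature and fluorescence read.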

[23] = qHTS assay to identify small molecule antagonists of the glucocorticoid receptor (GR) signaling pathway - cell viability counter screen (AID 720693); also: nearly all actives have a fitted effect of over 55% in size
[24] = qHTS assay for identifying genotoxic compounds that show differential cytotoxicity against isogenic chicken DT40 cell lines with known DNA damage response pathways - wild type cell line (AID 743012); also: nearly all actives have a fitted effect of over 60% in size
Outline: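 Wild-type DT40 cells (300/well) exposed to compounds for 40 hours at 37 C/5% CO2. Viability read by CellTiter-Glo luminescence after 30 min at room temperature.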

[25] = qHTS assay for identifying genotoxic compounds that show differential cytotoxicity against isogenic chicken DT40 cell lines with known DNA damage response pathways - Rev3 mutant cell line (AID 743014); also: nearly all actives have a fitted effect of over 55% in size
[26] = qHTS assay for identifying genotoxic compounds that show differential cytotoxicity against isogenic chicken DT40 cell lines with known DNA damage response pathways - Rad54/Ku70 mutant cell line (AID 743015); also: nearly all actives have a fitted effect of over 60% in size
[27] = qHTS assay to identify small molecule antagonists of the androgen receptor (AR) signaling pathway - cell viability counter screen (AID 743033; also: nearly all actives have a fitted effect of over 45% in size)
[28] = biological target: Androgen receptor (Homo sapiens) (UniProt P10275); experiment: qHTS assay to identify small molecule antagonists of the androgen receptor (AR) signaling pathway (AID 743035; active = well fitted inhibition curve with a large enough effect in the signal ratio in the repeat runs, not every such curve was filed as active; the % refers to the signal ratio)
Chain of Androgen receptor (Homo sapiens) (P10275 whole entry, looked up): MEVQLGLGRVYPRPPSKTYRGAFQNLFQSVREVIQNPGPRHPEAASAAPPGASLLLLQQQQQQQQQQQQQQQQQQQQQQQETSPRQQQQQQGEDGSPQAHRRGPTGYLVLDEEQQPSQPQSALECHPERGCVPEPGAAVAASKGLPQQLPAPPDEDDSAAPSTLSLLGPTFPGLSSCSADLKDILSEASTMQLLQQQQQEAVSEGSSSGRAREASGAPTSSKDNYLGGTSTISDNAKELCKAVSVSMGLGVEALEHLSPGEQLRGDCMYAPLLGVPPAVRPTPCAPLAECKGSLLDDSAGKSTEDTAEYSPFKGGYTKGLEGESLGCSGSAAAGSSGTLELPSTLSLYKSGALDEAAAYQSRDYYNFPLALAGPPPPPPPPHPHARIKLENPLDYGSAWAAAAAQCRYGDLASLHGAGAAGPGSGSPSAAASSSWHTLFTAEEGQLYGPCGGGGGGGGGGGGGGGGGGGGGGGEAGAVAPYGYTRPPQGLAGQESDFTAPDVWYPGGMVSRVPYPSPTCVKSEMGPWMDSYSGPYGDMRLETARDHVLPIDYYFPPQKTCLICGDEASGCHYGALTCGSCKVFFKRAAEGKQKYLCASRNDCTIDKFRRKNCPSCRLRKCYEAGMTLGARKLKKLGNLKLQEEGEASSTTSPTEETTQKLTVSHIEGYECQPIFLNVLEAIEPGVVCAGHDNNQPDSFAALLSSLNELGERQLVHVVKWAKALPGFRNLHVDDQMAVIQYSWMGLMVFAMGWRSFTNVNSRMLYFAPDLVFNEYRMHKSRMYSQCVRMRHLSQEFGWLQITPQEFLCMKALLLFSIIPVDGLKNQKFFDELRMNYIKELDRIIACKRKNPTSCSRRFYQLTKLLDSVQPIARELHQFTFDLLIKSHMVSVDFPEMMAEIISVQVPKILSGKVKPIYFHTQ
Outline: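 HEK293 cells stably carrying UAS-beta-lactamase reporter, 2,000/well, given compounds plus R1881 agonist and incubated 16 h at 37C. LiveBLAzer B/G FRET substrate then added for 2 h at room temperature before fluorescence reading.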

[29] = biological target: Androgen receptor (Homo sapiens) (UniProt P10275); experiment: qHTS assay to identify small molecule agonists of the androgen receptor (AR) signaling pathway (AID 743036; active = well fitted activation curve with a large enough effect in the signal ratio in the repeat runs, with a control signal flat, not every such curve was filed as active; the % refers to the signal ratio)
Outline: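 Cell-based FRET reporter assay: HEK293 line with a UAS-beta-lactamase construct, compounds added in DMSO, 16 h exposure at 37C, then 2 h substrate step at room temperature and fluorescence intensity read.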

[30] = biological target: Androgen receptor (Homo sapiens) (UniProt P10275); experiment: qHTS assay to identify small molecule agonists of the androgen receptor (AR) signaling pathway using the MDA cell line (AID 743040; also: nearly all actives have a fitted effect of over 20% in size)
Outline: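 Cells plated, 5 h at 37C/0% CO2; compound or DMSO pinned; 16 h at 37C; ONE-Glo added; luminescence measured after 30 min at room temperature. Reporter line: MDA-kb2 with MMTV-luciferase responsive to AR and GR.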

[31] = qHTS assay to identify small molecule antagonists of the androgen receptor (AR) signaling pathway using the MDA cell line - cell viability counter screen (AID 743041; also: nearly all actives have a fitted effect of over 45% in size)
Outline: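 Cells were plated at 3,000 per well and left 5 h. Compounds in DMSO were then pinned in, followed by R1881. After 16 h at 37C, CellTiter-Fluor fluorescence gave viability.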

[32] = biological target: Androgen receptor (Homo sapiens) (UniProt P10275); experiment: qHTS assay to identify small molecule antagonists of the androgen receptor (AR) signaling pathway using the MDA cell line (AID 743042; also: nearly all actives have a fitted effect of over 55% in size)
Outline: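 Antagonist mode: compounds plus R1881 agonist added to MDA-kb2 AR-luc cells, incubated 16 h at 37C. Luciferase reporter luminescence quantified, with multiplexed CellTiter-Fluor readout for cell viability.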

[33] = qHTS assay to identify small molecule antagonists of the thyroid receptor (TR) signaling pathway - cell viability counter screen (AID 743064); also: nearly all actives have a fitted effect of over 50% in size
Outline: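 In rat pituitary GH3.TRE-Luc reporter cells co-exposed to compound and 1 nM T3 for 23.5 h, cytotoxicity was assessed with CellTiter-Fluor in the same wells, read by fluorescence.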

[34] = qHTS assay to identify small molecule antagonists of the thyroid receptor (TR) signaling pathway (AID 743065)
Outline: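 Antagonism measured as loss of luciferase signal in GH3 cells stably carrying a TRE-luciferase reporter, co-treated with compound and T3 (1 nM final) for 23.5 h at 37 C. Viability was read in the same well by CellTiter-Fluor.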

[35] = tested on: thyroid hormone receptor (rat, GH3 cells); experiment: qHTS assay to identify small molecule agonists of the thyroid receptor (TR) signaling pathway (AID 743066; calls by dose curve)
[36] = qHTS assay to identify small molecule antagonists of the estrogen receptor alpha (ER-alpha) signaling pathway - cell viability counter screen (AID 743074; calls by dose curve;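 also: HEK293 cells carrying ER-alpha-UAS-bla reporter stimulated with 17beta-estradiol; nearly all actives have a fitted effect of over 45% in size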)
[37] = qHTS assay to identify small molecule antagonists of the estrogen receptor alpha (ER-alpha) signaling pathway using the BG1 cell line - cell viability counter screen (AID 743081);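 also: compound given together with 17beta-estradiol as the ER stimulus; series mostly up to about 70 µM; nearly all actives have a fitted effect of over 45% in size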
Aromatase (Homo sapiens) = Aromatase (Homo sapiens) (UniProt P11511); experiment: qHTS assay to identify aromatase inhibitors (AID 743083)
Chain of Aromatase (Homo sapiens) (P11511 whole entry, looked up): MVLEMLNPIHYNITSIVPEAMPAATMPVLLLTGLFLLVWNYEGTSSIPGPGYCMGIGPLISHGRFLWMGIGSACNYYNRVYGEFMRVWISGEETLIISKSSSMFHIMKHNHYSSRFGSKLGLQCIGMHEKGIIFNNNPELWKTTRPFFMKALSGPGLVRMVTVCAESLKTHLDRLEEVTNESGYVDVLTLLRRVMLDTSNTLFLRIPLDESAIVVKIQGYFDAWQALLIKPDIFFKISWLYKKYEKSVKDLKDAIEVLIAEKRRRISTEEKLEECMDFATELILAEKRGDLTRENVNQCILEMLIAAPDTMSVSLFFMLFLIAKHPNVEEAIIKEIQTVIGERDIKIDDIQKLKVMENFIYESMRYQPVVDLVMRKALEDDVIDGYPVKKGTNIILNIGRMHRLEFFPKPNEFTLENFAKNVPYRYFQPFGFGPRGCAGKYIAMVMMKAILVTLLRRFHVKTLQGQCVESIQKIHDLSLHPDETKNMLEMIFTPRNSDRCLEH

[38] = qHTS assay to identify aromatase inhibitors - cell viability counter screen (AID 743084)
[39] = biological target: Aryl hydrocarbon receptor (Homo sapiens) (UniProt P35869); experiment: qHTS assay to identify small molecule that activate the aryl hydrocarbon receptor (AhR) signaling pathway (AID 743085);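 also: HG2L7.5c1 human HepG2 liver cells with stably integrated DRE-driven firefly reporter; series mostly up to about 70 µM; nearly all actives have a fitted effect of over 15% in size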
Chain of Aryl hydrocarbon receptor (Homo sapiens) (P35869 whole entry, looked up): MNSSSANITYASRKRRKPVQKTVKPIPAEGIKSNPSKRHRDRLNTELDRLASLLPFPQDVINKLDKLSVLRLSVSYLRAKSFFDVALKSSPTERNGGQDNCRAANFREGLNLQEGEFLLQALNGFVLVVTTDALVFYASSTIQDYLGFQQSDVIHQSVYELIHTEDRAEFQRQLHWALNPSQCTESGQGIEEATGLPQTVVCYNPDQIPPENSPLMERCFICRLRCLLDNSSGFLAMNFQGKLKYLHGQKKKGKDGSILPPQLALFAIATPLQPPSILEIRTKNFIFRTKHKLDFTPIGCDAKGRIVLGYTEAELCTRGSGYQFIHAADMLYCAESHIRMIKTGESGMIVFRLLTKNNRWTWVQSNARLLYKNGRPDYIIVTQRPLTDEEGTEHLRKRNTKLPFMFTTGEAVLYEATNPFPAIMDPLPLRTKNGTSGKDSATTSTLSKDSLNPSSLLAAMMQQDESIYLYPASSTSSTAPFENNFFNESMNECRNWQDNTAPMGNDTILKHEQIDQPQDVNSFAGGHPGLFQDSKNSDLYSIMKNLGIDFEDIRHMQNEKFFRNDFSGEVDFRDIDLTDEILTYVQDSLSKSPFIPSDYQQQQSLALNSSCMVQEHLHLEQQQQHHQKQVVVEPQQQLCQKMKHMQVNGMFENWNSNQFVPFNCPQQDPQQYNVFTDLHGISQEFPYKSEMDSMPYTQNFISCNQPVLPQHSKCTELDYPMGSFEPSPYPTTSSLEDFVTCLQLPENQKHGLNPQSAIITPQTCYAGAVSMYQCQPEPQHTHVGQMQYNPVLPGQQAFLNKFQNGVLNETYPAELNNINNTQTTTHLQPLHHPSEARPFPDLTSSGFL
Outline: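 AhR agonist activity is inferred from enhanced light output of a DRE-controlled firefly luciferase reporter in HepG2 cells, measured with ONE-Glo following 24 h treatment at 37C.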

[40] = qHTS assay to identify small molecule that activate the aryl hydrocarbon receptor (AhR) signaling pathway - cell viability counter screen (AID 743086)
Outline: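 Cytotoxicity counter screen: CellTiter-Fluor signal (30 min, 37 C) in 4000 HepG2 cells/well carrying the DRE-luciferase reporter, following 24 h compound exposure at 37 C.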

[41] = biological target: Peroxisome proliferator-activated receptor gamma (Homo sapiens) (UniProt P37231); experiment: qHTS assay to identify small molecule agonists of the peroxisome proliferator-activated receptor gamma (PPARg) signaling pathway (AID 743094; active = well fitted activation curve with a large enough effect in the signal ratio in the repeat runs, not every such curve was filed as active; the % refers to the signal ratio)
Chain of Peroxisome proliferator-activated receptor gamma (Homo sapiens) (P37231 whole entry, looked up): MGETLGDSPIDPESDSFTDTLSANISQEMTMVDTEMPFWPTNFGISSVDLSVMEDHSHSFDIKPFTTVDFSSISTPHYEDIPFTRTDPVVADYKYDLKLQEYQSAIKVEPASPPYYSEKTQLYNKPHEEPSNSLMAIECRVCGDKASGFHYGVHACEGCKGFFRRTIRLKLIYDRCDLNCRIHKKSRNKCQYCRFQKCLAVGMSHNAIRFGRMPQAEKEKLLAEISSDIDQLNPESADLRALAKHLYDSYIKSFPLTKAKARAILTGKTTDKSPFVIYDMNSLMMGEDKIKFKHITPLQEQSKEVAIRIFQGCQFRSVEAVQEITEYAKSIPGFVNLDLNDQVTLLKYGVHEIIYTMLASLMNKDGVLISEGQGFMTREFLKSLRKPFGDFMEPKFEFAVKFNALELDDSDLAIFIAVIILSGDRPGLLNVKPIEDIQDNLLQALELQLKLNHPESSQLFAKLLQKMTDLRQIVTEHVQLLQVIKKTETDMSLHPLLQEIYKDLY
Outline: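 GeneBLAzer PPARg UAS-bla HEK293H cells were plated, rested 5 h, then exposed to compounds for 17 h at 37C. Beta-lactamase activity was read by LiveBLAzer B/G FRET substrate fluorescence after 1 h at room temperature.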

Measured: Potency

O=[N+]([O-])c1c(Cl)cc(Cl)cc1Cl
inactive: [1] | [2] | [3]

O=c1cc[nH]cc1
inactive: [1] | [2] | [3]

c1ccc2cnncc2c1
inactive: [1] | [3]

C[C@@H]1[C@@H]2Cc3ccc(O)cc3[C@@]1(C)CCN2CC1CC1
inactive: [4] | [5] | [6] | [7] | [8] | [9] | [10] | [11] | [12] | [13] | [14] | [15] | [16] | [17] | [18] | [19] | [20] | [21] | [22] | [23] | [24] | [25] | [26] | [27] | [28] | [29] | [30] | [31] | [32] | [33] | [34] | [35] | [36] | [37] | Aromatase (Homo sapiens) | [38] | [39] | [40] | [41]
